{"source": "PubChem BioAssay (Tox21)", "note": "Inconclusive results are not listed. Unmarked numbers belong to inactive results. Calls of active or inactive are those of the source. Calls follow the shape of the dose curve; as a rule, active = well fitted activation curve with a large enough effect in the repeat runs; inconclusive = weak or mixed curves; inactive = flat fitted curve, though single readings scatter."}
{"experiment": "A CellTox Green Cytotoxicity Assay to monitor cytotoxicity in HEK293 cells - 32 hour (AID 1224881); also: nearly all actives have a fitted effect of over 40% in size; also: potency is read from the fitted curve at half-maximal effect; as to cytotoxicity increase: % is scaled to controls: 0 for no effect and ±100 for the full control effect", "conditions": "CellTox Green fluorescence; series mostly up to 76.8 µM; cytotoxicity increase: at the top concentration", "how_it_was_run": "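Cells (HEK293, 600/well) and dye reagent are dispensed together. After 5 h at 37 C, 23 nL compound is pinned in. Plates stay at 37 C for 40 h with fluorescence read at 0h, 8h, 16h, 24h, 32h and 40h.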"}
{"molecule": "CC(=O)OCCC(C)CC(C)(C)C", "note": "(configuration not stated)", "cytotoxicity increase": "1.67%"}
{"molecule": "ClC1=C(Cl)C1(Cl)Cl", "cytotoxicity increase": "-8.73%"}
{"molecule": "O=C(O)CN1C(=O)c2cccc3cccc(c23)C1=O", "cytotoxicity increase": "1.82% [at 35.3 µM]"}
{"molecule": "CCCCCCCC/C=C\\CCCCCCCC(=O)OCCO", "cytotoxicity increase": "-1.72%"}
{"molecule": "CS(=O)(=O)c1ccc([C@@H](C[C@H]2CCC(=O)C2)C(=O)Nc2cnccn2)cc1Cl", "cytotoxicity increase": "-13.8%"}
{"molecule": "Cc1ccc2nc(N)[nH]c(=O)c2c1Sc1ccncc1", "cytotoxicity increase": "-3.66% [at 35.3 µM]"}
{"molecule": "CC(C)Cc1ccc(CC(=O)O)cc1", "Potency": "10.7 µM (active)"}
{"molecule": "COc1cc(NCc2ccc3nc(N)nc(N)c3c2C)cc(OC)c1OC", "cytotoxicity increase": "1.95% [at 35.3 µM]"}
{"molecule": "O=[N+]([O-])C1(Br)COCOC1", "Potency": "54.9 µM (active)"}
{"molecule": "CCCCCCCCCCCCCCCCCC(=O)OCC(CC)CCCC", "note": "(configuration not stated)", "cytotoxicity increase": "-15.7%"}
{"molecule": "CC12CC3CC(C)(C1)CC(N)(C3)C2", "cytotoxicity increase": "-3.4% [at 35.3 µM]"}
{"molecule": "CC/C=C\\C/C=C\\C/C=C\\CCCCCCCC(=O)OCC", "cytotoxicity increase": "17.8%"}
{"molecule": "CN1CCCN(C(c2ccccc2)c2ccc(Cl)cc2)CC1", "note": "(configuration not stated)", "Potency": "26.8 µM (active)"}
{"molecule": "O=C(O)c1cccc(C[C@@H]2COc3ccc(OCc4nc5cc(F)ccc5s4)cc3[C@@H]2O)c1", "cytotoxicity increase": "1.4%"}
{"molecule": "Cc1ccc(N(CCO)CCO)cc1", "cytotoxicity increase": "-0.655%"}
{"molecule": "CC1CCC(C(C)CS)CC1S", "note": "(configuration not stated)", "Potency": "49 µM (active)"}
{"molecule": "COC(=O)CC(C(C)=O)C(=O)OC", "note": "(configuration not stated)", "cytotoxicity increase": "-5.65%"}
{"molecule": "O[C@@H](CNC[C@H](O)[C@H]1CCc2cc(F)ccc2O1)[C@@H]1CCc2cc(F)ccc2O1", "Potency": "26.8 µM (active)"}
{"molecule": "Cc1c[nH]c2ccccc12", "cytotoxicity increase": "13.5% [at 35.3 µM]"}
{"molecule": "COc1ccc(C)cc1", "cytotoxicity increase": "7.01%"}
{"molecule": "COc1ccc(/C=C/C(=O)c2ccc(OC)cc2OC)cc1", "cytotoxicity increase": "-18.3% [at 35.3 µM]"}
{"molecule": "Cc1ccc2c(c1[N+](=O)[O-])C(=O)c1ccccc1C2=O", "cytotoxicity increase": "2.59% [at 35.3 µM]"}
